Some test systems named below: SK-MEL-2 melanoma; TK-10 renal; ACHN renal; A498 renal; CCRF-CEM leukemia; MOLT-4 leukemia; EKVX NSCLC; SN12C renal; UO-31 renal; CAKI-1 renal.
Holding throughout (test): NCI-60 one-dose screen, 48 h (100 = growth as untreated, 0 = no growth, -100 = all killed)
Common to all, as to conditions: 10 µM

About 83,000 compounds went through this panel and 20% of them were active in at least one assay; those are over-represented in the sample as a whole.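 Single-concentration screen, 48 h exposure, 96-well plates. Endpoint: percent growth. Below 10 = active.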 Values without a mark were called inactive. Calls of active or inactive are those of the source.

In the case of `O=C(Nc1ccc(OCc2nnc(-c3ccc(Cl)cc3)o2)c(F)c1)Nc1ccc(Cl)c(C(F)(F)F)c1`, the growth is -20.2% (active) in the assay on SK-MEL-2 melanoma; 15.5% in the assay with TK-10 renal; 0.519% (active) in the assay on ACHN renal; -23.7% (active) in the assay with A498 renal; 4.05% (active) in the assay with CCRF-CEM leukemia; -1.55% (active) with MOLT-4 leukemia.
As for `CCCCCC(=O)O[C@]1(C(C)=O)CCC2C3CCC4=CC(=O)CC[C@]4(C)C3CC[C@@]21C` (some centres not stated), the growth with EKVX NSCLC was 27.1%; in the assay on SN12C renal, 21.5%; in the assay with UO-31 renal, 18.1%; in the assay with TK-10 renal, 40.4%; in the assay on ACHN renal it was 24%; in the assay on CAKI-1 renal, 18.6%. For the same compound, the figures for the growth in the assay with A498 renal, with CCRF-CEM leukemia and in the assay with MOLT-4 leukemia were 19.4%, 21% and -23.1% (active), respectively.
Regarding `c1ccc(CSc2ncccc2-c2nnc(SCCN3CCOCC3)o2)cc1`, the growth in the assay on EKVX NSCLC was 108%; in the assay on SN12C renal it was 114%; with UO-31 renal, 89.4%; in the assay on TK-10 renal, 118%; in the assay with ACHN renal, 124%; in the assay with CAKI-1 renal, 100%. In addition, the figures for the growth in the assay with A498 renal, with CCRF-CEM leukemia and in the assay on MOLT-4 leukemia were 107%, 103% and 103%, respectively.
For `COc1cc(-c2ccc(N=Nc3ccc4c(S(=O)(=O)O)ccc(N)c4c3O)c(OC)c2)ccc1N=Nc1ccc2c(S(=O)(=O)O)ccc(N)c2c1O`, the growth in the assay on SK-MEL-2 melanoma was 102%; with SN12C renal it was 123%; in the assay with TK-10 renal, 121%; in the assay with ACHN renal it was 103%; with A498 renal, 124%; in the assay on MOLT-4 leukemia, 122%.
On to `CCCCc1oc2ccccc2c1C(=O)c1cc(I)c(OCCN(CC)CC)c(I)c1`, for which the growth is 3.63% (active) in the assay on EKVX NSCLC; 5.13% (active) with SN12C renal; -37% (active) in the assay with UO-31 renal; -40.5% (active) in the assay on TK-10 renal; 20% in the assay on ACHN renal; -21% (active) in the assay on CAKI-1 renal. Further, the growth with A498 renal was -47.3% (active); with CCRF-CEM leukemia it was -32.2% (active); in the assay on MOLT-4 leukemia, -54.3% (active).
On to `CC(C)Cc1ccc([C@H](C)C(=O)O)cc1`, for which the growth in the assay with EKVX NSCLC was 104%; in the assay on SN12C renal it was 103%; with UO-31 renal, 86.5%; in the assay on TK-10 renal, 100%; in the assay with ACHN renal, 108%; in the assay with CAKI-1 renal it was 93.7%. Moreover, the results for the growth with A498 renal, with CCRF-CEM leukemia and in the assay with MOLT-4 leukemia were 99.1%, 102% and 90.5%, respectively.
`Cc1cn(-c2cc(F)cc(NC(=O)c3ccc(C)c(Nc4nccc(-c5cccnc5)n4)c3)c2)cn1`: the growth with SK-MEL-2 melanoma was 64.4%; in the assay with SN12C renal it was 20.9%; in the assay on TK-10 renal it was -36.3% (active); with ACHN renal it was -22.3% (active); in the assay with CCRF-CEM leukemia, 45.6%.
With `CCN(CC)CCCC(C)N=C(C1=C(C(=NC(C)CCCN(CC)CC)c2cccc(OC)c2)C(=O)NC1=O)c1cccc(OC)c1` (configuration not stated), the growth is -53.7% (active) in the assay with SK-MEL-2 melanoma; -97.2% (active) in the assay with UO-31 renal; -31.1% (active) in the assay on TK-10 renal; -64% (active) with ACHN renal; -57.9% (active) in the assay on CAKI-1 renal; 18.7% with A498 renal. For the same compound, the growth in the assay with MOLT-4 leukemia is -15.7% (active).
Take `CC(C)[N+]1(C)C2CC[C@@H]1CC(OC(=O)C(CO)c1ccccc1)C2` (some centres not stated): the growth was 105% in the assay with EKVX NSCLC; 103% in the assay with SN12C renal; 90.7% in the assay on UO-31 renal; 107% with TK-10 renal; 105% with ACHN renal; 88.4% in the assay on CAKI-1 renal. Besides, the growth with A498 renal was 92.4%; in the assay with CCRF-CEM leukemia it was 92.3%; with MOLT-4 leukemia, 121%.
As to `CC(C)(C)c1ccc(S(=O)(=O)N[C@H]2CC[C@H]3[C@@H]4CCc5cc(O)c([N+](=O)[O-])cc5[C@H]4CC[C@]23C)cc1`, the growth in the assay with SN12C renal was 71.8%; in the assay on UO-31 renal it was 35.2%; with TK-10 renal, 90.6%; in the assay with ACHN renal it was 30%; with CAKI-1 renal, 46.3%; with A498 renal, 75.8%. The growth in the assay with MOLT-4 leukemia was 78.5%.
With `Cc1nc2n(c(=O)c1CCN1CCC(c3noc4cc(F)ccc34)CC1)CCC[C@@H]2O`, the growth is 92.8% in the assay on EKVX NSCLC; 101% in the assay on SN12C renal; 80% with UO-31 renal; 109% with TK-10 renal; 95.9% in the assay with ACHN renal; 80.5% in the assay on A498 renal. Besides, the growth with CCRF-CEM leukemia is -3.98% (active); with MOLT-4 leukemia, 96.9%.
On to `COc1cc(N)c2ncccc2c1SC`, for which the growth with EKVX NSCLC was 86%; with SN12C renal, 105%; in the assay on ACHN renal, 104%; in the assay on CAKI-1 renal, 99.2%; in the assay with A498 renal it was 71.8%; with CCRF-CEM leukemia, 98.5%. Further, the growth with MOLT-4 leukemia is 101%.
In the case of `C[N+]1(CCCCC[N+]2(C)CCCC2)CCCC1`, the growth in the assay on EKVX NSCLC is 80%; in the assay on SN12C renal, 62.4%; with TK-10 renal, 108%; with ACHN renal, 97.2%; with CAKI-1 renal it was 78.6%; with A498 renal, 108%. Moreover, the growth in the assay with MOLT-4 leukemia was 91%.
In the case of `CN(C)CCCN1c2ccccc2CCc2ccc(Cl)cc21`, the growth is 70.5% in the assay on EKVX NSCLC; 61.5% in the assay on SN12C renal; 47.3% with UO-31 renal; 71.3% in the assay with TK-10 renal; 69.2% with ACHN renal; 51.6% in the assay on CAKI-1 renal. The growth in the assay with A498 renal is 39.9%; with CCRF-CEM leukemia, 60.5%; in the assay with MOLT-4 leukemia, 30.8%.
`CC1/C=C/C=C/C=C/C=C/C=C/C=C/C=C/C(O[C@@H]2O[C@H](C)[C@H](O)[C@@H](O)[C@@H]2N)CC(O)C(C(=O)O)C(O)CC(=O)CC(O)CC(O)CC(O)CC(=O)CCCC(=O)CC(=O)OC1C(C)CC(C)C(O)CC(=O)c1ccc(N)cc1` (some centres not stated): the growth in the assay with EKVX NSCLC is -98.6% (active); with SN12C renal, -93.4% (active); in the assay on UO-31 renal it was -96.4% (active); in the assay on TK-10 renal it was -96.8% (active); with ACHN renal it was -99.7% (active); in the assay with CAKI-1 renal, -98.2% (active). In addition, the growth in the assay with A498 renal is -98.4% (active); with CCRF-CEM leukemia, -59.2% (active); in the assay on MOLT-4 leukemia, -72.2% (active).
For `C[C@]12CC[C@@H]3c4ccc(O)cc4CC[C@H]3[C@@H]1CC[C@@H]2NS(=O)(=O)c1ccc(C(F)(F)F)cc1`, the growth was 42% with SN12C renal; 13.6% with UO-31 renal; 26.9% with ACHN renal; 38.6% with CAKI-1 renal; 61.3% in the assay on A498 renal; 11.7% with MOLT-4 leukemia.
